# In PubChem BioAssay AID1789 (The Scripps Research Institute Molecular Screening Center, 2009):
# In all, about 290,000 compounds went through this assay and about 2,700 (0.93%) were called active.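 How the source made its calls: active means inhibition above the screen-wide mean plus 3 SD, computed separately per campaign (cut at about 16% in these data); inactive means the rest.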 This excerpt belongs to a sample that is enriched for actives.
# Test system: Heat shock protein HSP 90 (rabbit reticulocyte lysate; luciferase refolding)
# Assay: HSP90 inhibitors, primary screen, cell lysate, luminescence (AID 1789);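 further: 0% = DMSO wells and 100% = 60 µM geldanamycin wells; inhibitors lower the luminescence because luciferase stays unfolded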
# Details: 3 h, at 5.6 µM, hits give high values
row,SMILES,inhibition
1,COc1ccc(/C=C/c2noc(-c3ccccc3OC(C)=O)n2)cc1,24.5% (active)
2,COc1ccc(Cl)cc1NC(=O)CN1CCN(C(=O)N2CCOCC2)CC1,-1.78% (inactive)
3,COc1ccc(C(=S)Nc2ccccc2)cc1,-0.81% (inactive)
4,O=c1ccc(-c2ccc(S(=O)(=O)Nc3ccccc3)o2)n[nH]1,-6.52% (inactive)
5,CCOc1ccccc1C(=O)NCCCn1ccnc1,2.74% (inactive)
6,CC1(c2cccc([N+](=O)[O-])c2)CC(C)(C)N(C(=O)c2ccccc2)c2ccccc21 (stereo not drawn),2.72% (inactive)
7,Cc1ccc2nc(/C(C#N)=C\c3ccc(OC(=O)c4cccs4)cc3)[nH]c2c1,30.5% (active)
8,CC(C)C[C@H](NC(=O)N1CC(=O)Nc2ccccc21)C(=O)N[C@H](Cc1ccccc1)C(=O)O,-4.11% (inactive)
9,O=C(NCCCN1CCCC1=O)C(=O)NCC1OCCN1S(=O)(=O)c1ccc(Br)cc1 (stereo not drawn),-3.67% (inactive)
10,CC1(C)SC2C(NC(=O)COc3ccccc3)C(=O)N2C1C(=O)O (stereo not drawn),-3.05% (inactive)
11,Cc1c(NC(=O)c2c([N+](=O)[O-])cnn2C)c(=O)n(-c2ccccc2)n1C,0.17% (inactive)
12,N#C[C@]1(S(=O)(=O)c2ccccc2)C[C@@H]2ON=C(c3cccc(Br)c3)[C@@H]2C1,0.82% (inactive)
13,COCc1cc(=O)[nH]c2cc(NC(=O)C(F)(F)F)c(C)cc12,43.6% (active)
14,CCOc1ccc(OCc2cccc(C(=O)N(CC)CC)c2)cc1,19.7% (active)
15,COc1ccc(Nc2ncnc3sc(-c4ccccc4)cc23)c(OC)c1,-1.63% (inactive)
16,CC(C)C[C@H](NC(=O)C1CC(=O)N(c2ccc3c(c2)OCCO3)C1)C(=O)NC1CCCC1 (stereo partly drawn),-1.77% (inactive)
17,Brc1ccc2nc(N3CCCC3)sc2c1,7.29% (inactive)
18,COc1cc(SC)ccc1C(=O)Nc1cc(C)ccn1,12.1% (inactive)
19,COc1ccc(NC(=S)N2N=CCC2c2ccccc2)cc1 (stereo not drawn),16.8% (active)
20,O=[N+]([O-])c1ccc(F)cc1Oc1nc(-c2cccnc2)nc2ccccc12,2.73% (inactive)
21,COc1cccc(C(=O)NNC(=O)/C=C/c2ccccc2)c1,-8.89% (inactive)
22,COCCN(C(=O)CCC(=O)Nc1nccs1)C(C(=O)NCCC(C)C)c1ccc(F)cc1 (stereo not drawn),2.45% (inactive)
23,C/C(=N\NC(=O)c1ccccc1F)c1ccccn1,21.6% (active)
24,COc1cc2c(cc1OC)C(c1cccc([N+](=O)[O-])c1)=NCC2,-2.48% (inactive)
25,Cc1cc(C2=NNC(=Nc3ccc(S(=O)(=O)N4CCOCC4)cc3)SC2)c(C)n1CC1CCCO1 (stereo not drawn),1.56% (inactive)

row,SMILES,inhibition
1,CCCCC(=O)Nc1nc(C)c(-c2csc(Nc3ccc(Cl)cc3)n2)s1,16.9% (active)
2,CCOC(=O)c1ccccc1NS(=O)(=O)c1c(C)nc2sccn2c1=O,-1.63% (inactive)
3,Cc1ccnc(N2C(=O)c3ccccc3C2Nc2ccc3c(c2)OCCO3)c1 (stereo not drawn),1.87% (inactive)
4,Cc1cnc(NC(=O)c2ccccn2)s1,21% (active)
5,CCCOc1cccc(C(=O)NCCCNC(=O)c2cccnc2)c1,3.77% (inactive)
6,COc1ccc(NC(=O)C/C(C)=N/NC(=O)c2cnccn2)cc1Cl,-1.56% (inactive)
7,CCc1nc(SCC(=O)Nc2ccccc2OC)n[nH]1,37.9% (active)
8,COc1cc(C(=O)NN(CCC#N)C2=NS(=O)(=O)c3ccccc32)cc(OC)c1OC,26.7% (active)
9,O=C(Nc1ccccc1F)c1ccc2c(c1)OCO2,4.08% (inactive)
10,Cc1ccc(NC(=O)C(=O)NCc2ccc(/C=N/NC(=O)c3c(C)nc4cc(C)ccn34)o2)cc1,0.35% (inactive)
11,COc1ccc(N(CC(=O)NCC2CCCO2)C(=O)CCC(=O)Nc2nccs2)c(OC)c1 (stereo not drawn),1.16% (inactive)
12,Cc1nc(-c2ccc(NC(=O)c3cccs3)cc2)cs1,27.1% (active)
13,Oc1c(Cl)cc(Cl)cc1/C=N/c1ncn[nH]1,-0.17% (inactive)
14,COc1cc(/C=N/NC(=O)c2ccc(N3CCCC3=O)cc2)ccc1O,-0.72% (inactive)
15,CCc1ccc(NC(=O)CN2CCC(C(=O)c3ccc(OC)cc3)CC2)cc1,0.9% (inactive)
16,COc1ccc(N2CCN(C(=O)C3CCN(C(=O)c4ccccc4Cl)CC3)CC2)cc1,1.46% (inactive)
17,Cc1ccc(-n2c(C)cc(C(=O)CN3C(=O)C(=O)N(C4CCCC4)C3=O)c2C)cc1,-3.59% (inactive)
18,Cc1cc(C)n2nc(SCC(=O)NC(=O)NCc3ccco3)nc2n1,0.53% (inactive)
19,Cc1cccc(C(=O)OC(C)CN2CCN(C)CC2)c1 (stereo not drawn),17.2% (active)
20,CC(C)c1cc(C(N)=O)c(NC(=O)c2cccc(COc3ccc(Br)cc3)c2)s1,6% (inactive)
21,COc1ccc(S(=O)(=O)NC(C)c2ccccc2)cc1C(=O)N1CCCCC1 (stereo not drawn),-0.07% (inactive)
22,CC(NC(=O)COc1ccccc1)C(=O)NC1=NCCS1 (stereo not drawn),-0.56% (inactive)
23,Cc1ccc(N/C=C/C(=O)c2ccccc2)cc1C,-2.61% (inactive)
24,Cc1csc(SCC(=O)Nc2sccc2C#N)n1,17.4% (active)
25,CCc1nnc(NC(=O)CCC(=O)N2CCN(c3cc(C)ccc3C)CC2)s1,-1.11% (inactive)

row,SMILES,inhibition
1,O=C(OC1CCOC1=O)c1ccc(-c2nc3ccccc3s2)s1 (stereo not drawn),35.8% (active)
2,OC(c1nc2ccccc2[nH]1)C(O)C(O)C(O)c1nc2ccccc2[nH]1 (stereo not drawn),-0.14% (inactive)
3,O=C(O)CCC(=O)Nc1ccc(OCC2CCCO2)cc1 (stereo not drawn),1.1% (inactive)
4,Cc1cccc(NC(=O)Nc2ccc3c(c2)OCO3)n1,-5.1% (inactive)
5,COc1ccc(-c2cn(-c3ccc(OC)cc3)c(=S)[nH]2)cc1,0.9% (inactive)
6,CCCCCCC(=O)Nc1nc(C)c(-c2csc(Nc3cc(Cl)ccc3OC)n2)s1,4.86% (inactive)
7,Cc1nc([N+](=O)[O-])cn1CC(=O)Nc1ccc(Cl)cc1,-5.8% (inactive)
8,COC(=O)C1=C(O)/C(=C/c2ccc(OCC(=O)Nc3ccccc3)cc2)N=C1C,3.09% (inactive)
9,O=C(c1ccncc1)c1ccc([N+](=O)[O-])cc1,1.75% (inactive)
10,Clc1ccc(-c2cc(-c3ccccn3)on2)c(Cl)c1,38.6% (active)
11,Cc1ccc(S(=O)(=O)N(CCCN(C)C)Cc2ccc3c(c2)OCO3)cc1,-1.45% (inactive)
12,O=C(C1CCC1)N1CCN(c2ccccc2)CC1,-0.73% (inactive)
13,Cc1ccc(SCC(=O)NNC(=O)c2ccc(S(C)(=O)=O)cc2)cc1,2.29% (inactive)
14,CC1CCCCN1CCCNc1ccc(C(CC(N)=O)NC(=O)c2ccccc2)cc1[N+](=O)[O-] (stereo not drawn),-2.66% (inactive)
15,Cc1ccc(S(=O)(=O)NCC(=O)N2CCOCCOCCOCCOCC2)cc1,-3.1% (inactive)
16,COc1ccc(C2NC(=S)NC3=C2CCc2ccccc23)cc1OC (stereo not drawn),-4.91% (inactive)
17,Cc1cc(C)cc(C(=O)OCC(=O)NCCNC(=O)COC(=O)c2cc(C)cc(C)c2)c1,-1.1% (inactive)
18,O=C(Nc1ccccc1)c1ccc(NC(=O)c2cccs2)cc1,1.79% (inactive)
19,COCCn1c(SCc2nnc(-c3ccc(OC)c(OC)c3)o2)nc2sc3c(c2c1=O)CCC3,1.74% (inactive)
20,CCOC(=O)C1=C(c2ccc(OC)cc2)C(=O)c2ccccc2C1=O,87.2% (active)
21,CC(OC(=O)c1ccc2noc(-c3ccccc3)c2c1)C(N)=O (stereo not drawn),26.5% (active)
22,O=C(Nn1cnc2ccccc2c1=O)c1ccccc1,-3.95% (inactive)
23,COc1ccc(CNC(=O)CCn2cccc2)cc1,3.81% (inactive)
24,NC1=NN(c2cccc(C(=O)O)c2)C(=O)C1,3.9% (inactive)
25,O=S(=O)(c1ccccc1)c1nc(-c2ccccc2)oc1NCCCN1CCOCC1,-4.19% (inactive)

row,SMILES,inhibition
1,Cc1nc(NC(=O)c2cccc(Cl)c2)sc1-c1csc(Nc2cccc(Cl)c2)n1,67.3% (active)
2,N#Cc1ccccc1S(=O)(=O)N1CCN(C(=O)c2cc(-c3ccccc3)nn2-c2ccccc2)CC1,4.37% (inactive)
3,O=C(Nc1ccccc1)c1ccccc1NC(=O)C(F)(F)F,-1.41% (inactive)
4,CCCCN(C)CCNC(=O)C1CCCN(S(=O)(=O)c2cccc3nsnc23)C1 (stereo not drawn),-6.58% (inactive)
5,O=C(c1noc2c1CCCC2)N1CCc2ccccc2C1,3.28% (inactive)
6,c1ccc(-c2noc(-c3cccs3)n2)nc1,21.2% (active)
7,Cc1ccc2c(cnn2C(=O)CCC(=O)NC2CCCC2)c1,-3.9% (inactive)
8,CN(c1ccc2nc3ccccc3c(=O)n2n1)C1CCCCC1,85.9% (active)
9,CCOc1cc2ccccc2cc1C(=O)Nc1ccccn1,-0.82% (inactive)
10,C=CCSc1nsc(NC(=O)Nc2cccc(C(C)=O)c2)n1,-1.06% (inactive)
11,CCCCCN(C(=O)CCC(=O)OCC(=O)NCc1ccc(OC)cc1)c1c(N)n(CCCC)c(=O)[nH]c1=O,-5.78% (inactive)
12,CNC(=O)CN1C(=O)NC(c2ccccc2)(c2ccccc2)C1=O,3.3% (inactive)
13,O=C(CCCC(=O)N1CCN(c2cccc(Cl)c2)CC1)c1ccccc1,-3.4% (inactive)
14,COc1ccccc1-c1cnn2c(N3CCOCC3)cc(C)nc12,3.53% (inactive)
15,O=C1CCC([N+](=O)[O-])C(c2ccccc2Br)N1 (stereo not drawn),78.7% (active)
16,Cc1cccc(C)c1Nc1nnc(SCC(=O)Nc2sccc2C#N)s1,3.59% (inactive)
17,Cc1n[nH]c(C)c1S(=O)(=O)N1CCCC(C(=O)Nc2ccc(Br)cc2)C1 (stereo not drawn),-0.76% (inactive)
18,S=c1[nH]nc(/C=C/c2ccccc2)o1,-3.77% (inactive)
19,COc1ccc(C(=O)n2nc(C)c(Br)c2C)cc1OC,4.92% (inactive)
20,Cc1ccc(NS(=O)(=O)c2ccc(C)c(NC(=O)COc3ccc4ccccc4c3)c2)c(C)c1,3.5% (inactive)
21,CCN(CC)Cc1nc2sc(C)c(C)c2c(=O)[nH]1,2.4% (inactive)
22,CNC(=S)N/N=C/c1ccc(N2CCOCC2)s1,5.17% (inactive)
23,COC(=O)[C@@H](Cc1ccccc1)NC(=O)NCCc1ccccc1,5.73% (inactive)
